Results filed as inconclusive are left out. The source made the active and inactive calls. Unless noted, calls come from the whole dose curve; as a rule, active = well fitted curve in the direction sought with a large enough effect; inconclusive = small, poorly fitted or top-dose-only effect, or another doubt; inactive = no such curve, though single readings can be large; an effect the other way counts as inactive or inconclusive.
Key:
[1] = target: Atrial natriuretic peptide receptor 1 (Homo sapiens) (UniProt P16066); assay: Natriuretic polypeptide receptor (hNpr1) antagonism - Pilot CMLD screen (AID 1347052; calls by dose curve;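 note: HEK293 cells with hNpr1 stimulated by hNppA peptide at 0.1 nM; cGMP level read as GloSensor luciferase luminescence after agonist stimulation; series mostly up to about 9.2 µM; % is set by controls: 0 for no effect and ±100 for the full control effect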)
[2] = qHTS for Inhibitors of Plasmodium falciparum (DD2) proliferation (AID 504314);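 note: parasite DNA measured by SYBR Green fluorescence after red cell lysis; plate controls were DMSO vehicle for no effect and artemisinin wells for full effect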
In short: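 Erythrocytes infected with P. falciparum (0.3% parasitemia, 2.5% hematocrit final) were incubated with compounds for 72 h at 37C, 5% CO2. Parasite DNA was detected by SYBR Green I fluorescence after saponin/Triton lysis, normalized to artemisinin (0.29 uM) and DMSO controls.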

[3] = qHTS for Inhibitors of Plasmodium falciparum (HB3) proliferation (AID 504318);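 note: 0% = DMSO vehicle and -100% = artemisinin control; nearly all actives have a fitted effect of over 60% in size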
In short: (§1)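 Erythrocytes infected with P. falciparum line (0.3% parasitemia, 2.5% hematocrit final) incubated with compounds 72 h at 37 °C, 5% CO2; SYBR Green lysis buffer added, fluorescence read next day. Normalized to 0.29 uM artemisinin and DMSO.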

[4] = qHTS for Inhibitors of Plasmodium falciparum (CP250) proliferation (AID 504320);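 note: plate controls were DMSO vehicle for no effect and 0.29 µM artemisinin control for full effect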
In short: as §1

[5] = target: Rap guanine nucleotide exchange factor 3 (Homo sapiens) (UniProt O95398); assay: Confirmatory qHTS for antagonist of cAMP-regulated guanine nucleotide exchange factor 3 (EPAC1) (AID 1645880);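 note: plate controls were DMSO only for no effect and full effect of the ATA control for full effect; nearly all actives have a fitted effect of over 55% in size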
In short: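 Nucleotide exchange uses 100 nM EPAC1, 250 nM RAP1B-BODIPY-GDP and 50 uM GDP, with compounds in a concentration-titration series. After 5 min at room temperature, fluorescence (480 nm ex/540 nm em) is read every 5 min for 30 min. Data are normalized to control ATA and DMSO.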

[6] = target: Rap guanine nucleotide exchange factor 3 (Homo sapiens) (UniProt O95398); assay: Confirmatory qHTS for agonist of cAMP-regulated guanine nucleotide exchange factor 3 (EPAC1) (AID 1645881);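 note: EPAC1 catalysed release of BODIPY-GDP from Rap1B seen as fluorescence loss; 100% = effect of cAMP agonist control; nearly all actives have a fitted effect of over 75% in size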
[7] = target: Rap guanine nucleotide exchange factor 4 (Homo sapiens) (UniProt Q8WZA2); assay: Confirmatory qHTS for agonist of cAMP-regulated guanine nucleotide exchange factor 4 (EPAC2) (AID 1645884);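 note: nucleotide exchange releases bodipy-GDP from Rap1 and this lowers its fluorescence; % is set by controls: 0 for no effect and ±100 for the full control effect; nearly all actives have a fitted effect of over 65% in size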
[8] = target: Rap guanine nucleotide exchange factor 4 (Homo sapiens) (UniProt Q8WZA2); assay: Confirmatory qHTS for antagonist of cAMP-regulated guanine nucleotide exchange factor 4 (EPAC2) (AID 1645885); note: % is set by controls: 0 for no effect and ±100 for the full control effect; nearly all actives have a fitted effect of over 25% in size
[9] = target: Rap guanine nucleotide exchange factor 3 (Homo sapiens) (UniProt O95398); assay: Counterscreen qHTS for antagonist of cAMP-regulated guanine nucleotide exchange factor 3 (EPAC1) (AID 1645888);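 note: fluorescence loss as bound BODIPY-GDP is released from Rap1B; % of control where 0% means no effect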
In short: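 Rap1B-BODIPY-GDP 250 nM + GDP 50 uM; cpds 7-pt, final 9.74 nM–152 uM (activator mode) or from 7.32 nM upwards (inhibitor mode); RT; FI 480/540 nm at 5 and 30 min, then ± cAMP, reread.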

Rap guanine nucleotide exchange factor 3 (Homo sapiens), sequence (O95398 whole entry, looked up): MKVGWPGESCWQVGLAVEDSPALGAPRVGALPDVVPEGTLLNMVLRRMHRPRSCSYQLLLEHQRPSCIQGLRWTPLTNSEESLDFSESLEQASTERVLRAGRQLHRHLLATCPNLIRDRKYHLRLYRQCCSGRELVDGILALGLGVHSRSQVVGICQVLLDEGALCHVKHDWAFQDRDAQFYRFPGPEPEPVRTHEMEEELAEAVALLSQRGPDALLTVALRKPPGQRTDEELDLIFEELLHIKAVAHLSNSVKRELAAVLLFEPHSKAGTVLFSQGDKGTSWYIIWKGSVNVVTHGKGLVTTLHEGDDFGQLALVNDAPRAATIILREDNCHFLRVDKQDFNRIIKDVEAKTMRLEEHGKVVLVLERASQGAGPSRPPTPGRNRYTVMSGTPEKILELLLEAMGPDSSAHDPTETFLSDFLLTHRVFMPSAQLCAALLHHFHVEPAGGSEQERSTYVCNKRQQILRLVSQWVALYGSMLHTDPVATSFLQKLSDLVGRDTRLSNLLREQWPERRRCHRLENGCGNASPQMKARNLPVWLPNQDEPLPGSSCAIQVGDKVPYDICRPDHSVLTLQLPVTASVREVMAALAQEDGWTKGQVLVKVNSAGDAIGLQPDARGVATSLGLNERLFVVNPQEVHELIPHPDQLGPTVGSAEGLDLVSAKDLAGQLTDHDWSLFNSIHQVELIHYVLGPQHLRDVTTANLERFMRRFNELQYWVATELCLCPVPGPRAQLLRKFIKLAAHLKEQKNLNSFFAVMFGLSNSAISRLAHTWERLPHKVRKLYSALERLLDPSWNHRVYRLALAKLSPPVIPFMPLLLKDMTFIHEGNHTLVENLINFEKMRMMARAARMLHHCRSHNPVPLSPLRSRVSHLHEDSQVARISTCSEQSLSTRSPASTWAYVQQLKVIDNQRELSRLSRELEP
Rap guanine nucleotide exchange factor 4 (Homo sapiens), sequence (Q8WZA2 whole entry, looked up): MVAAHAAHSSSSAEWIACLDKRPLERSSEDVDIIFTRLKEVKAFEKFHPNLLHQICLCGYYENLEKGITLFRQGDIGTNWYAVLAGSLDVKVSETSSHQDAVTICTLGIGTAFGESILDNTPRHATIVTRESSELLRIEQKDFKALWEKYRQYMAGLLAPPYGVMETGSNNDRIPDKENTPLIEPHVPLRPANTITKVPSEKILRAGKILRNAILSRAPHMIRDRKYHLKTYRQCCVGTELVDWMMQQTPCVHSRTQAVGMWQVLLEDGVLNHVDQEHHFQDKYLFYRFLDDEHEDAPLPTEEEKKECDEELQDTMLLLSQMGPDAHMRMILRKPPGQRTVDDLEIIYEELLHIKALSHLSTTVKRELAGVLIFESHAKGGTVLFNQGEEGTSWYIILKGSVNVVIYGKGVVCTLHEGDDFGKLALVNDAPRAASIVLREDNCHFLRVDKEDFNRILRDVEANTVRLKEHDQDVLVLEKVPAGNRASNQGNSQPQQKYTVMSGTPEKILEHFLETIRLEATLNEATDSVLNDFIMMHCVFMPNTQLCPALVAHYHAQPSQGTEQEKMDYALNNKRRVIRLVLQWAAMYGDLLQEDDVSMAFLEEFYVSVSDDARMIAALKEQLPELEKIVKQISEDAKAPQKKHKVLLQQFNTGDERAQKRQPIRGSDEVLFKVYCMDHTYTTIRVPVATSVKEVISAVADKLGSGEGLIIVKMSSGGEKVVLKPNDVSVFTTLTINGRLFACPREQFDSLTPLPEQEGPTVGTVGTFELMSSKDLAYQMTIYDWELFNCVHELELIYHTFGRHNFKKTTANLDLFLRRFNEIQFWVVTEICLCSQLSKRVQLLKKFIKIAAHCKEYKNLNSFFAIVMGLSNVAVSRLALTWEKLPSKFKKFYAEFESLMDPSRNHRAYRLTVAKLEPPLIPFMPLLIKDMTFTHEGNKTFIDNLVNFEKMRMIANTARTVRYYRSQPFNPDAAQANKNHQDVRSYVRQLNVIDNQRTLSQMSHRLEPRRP
Atrial natriuretic peptide receptor 1 (Homo sapiens), sequence (P16066 whole entry, looked up): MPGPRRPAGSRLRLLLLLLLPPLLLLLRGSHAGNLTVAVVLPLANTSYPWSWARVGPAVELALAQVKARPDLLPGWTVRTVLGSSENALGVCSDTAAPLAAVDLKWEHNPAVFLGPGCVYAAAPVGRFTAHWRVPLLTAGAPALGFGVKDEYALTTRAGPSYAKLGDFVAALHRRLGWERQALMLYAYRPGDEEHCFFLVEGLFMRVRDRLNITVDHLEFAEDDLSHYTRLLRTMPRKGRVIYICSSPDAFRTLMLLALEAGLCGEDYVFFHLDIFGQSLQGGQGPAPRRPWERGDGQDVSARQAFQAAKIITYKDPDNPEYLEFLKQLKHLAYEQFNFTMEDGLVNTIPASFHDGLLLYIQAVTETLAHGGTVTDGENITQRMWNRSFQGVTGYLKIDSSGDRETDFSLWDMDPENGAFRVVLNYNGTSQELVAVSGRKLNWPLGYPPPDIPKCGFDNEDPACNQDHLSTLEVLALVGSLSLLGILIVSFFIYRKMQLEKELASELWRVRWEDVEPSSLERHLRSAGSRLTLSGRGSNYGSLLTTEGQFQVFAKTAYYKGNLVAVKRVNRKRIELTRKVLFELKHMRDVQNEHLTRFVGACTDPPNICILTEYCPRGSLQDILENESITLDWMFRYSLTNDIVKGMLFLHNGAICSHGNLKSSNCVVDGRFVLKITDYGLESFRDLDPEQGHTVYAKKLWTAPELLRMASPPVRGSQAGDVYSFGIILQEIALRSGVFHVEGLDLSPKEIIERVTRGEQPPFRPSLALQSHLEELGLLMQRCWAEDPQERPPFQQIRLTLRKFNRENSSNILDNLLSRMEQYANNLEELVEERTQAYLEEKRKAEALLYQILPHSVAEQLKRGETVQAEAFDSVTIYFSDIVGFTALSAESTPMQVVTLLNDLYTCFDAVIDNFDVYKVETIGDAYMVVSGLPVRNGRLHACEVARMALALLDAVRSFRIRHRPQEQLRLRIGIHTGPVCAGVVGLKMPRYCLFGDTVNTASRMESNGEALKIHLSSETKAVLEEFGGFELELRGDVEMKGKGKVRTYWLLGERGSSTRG

CC(C)(C)Nc1oc(-c2ccccc2)nc1-c1cccc2ccccc12
inactive: Potency [1]

COC(=O)CCC(=O)OC1(C)C(=O)C=C2C=C(C3CC3)N(CCCOC(C)C)C=C2C1=O (centres undefined)
inactive: activity, negative = inhibition [2] -1.07% [at 1.12 µM] | Potency [3] | Potency [4] | Potency [5] | outcome [6] | outcome [7] | Potency [8] | outcome [9]

Reference: PubChem BioAssay (NCATS)
